Source: PubChem BioAssay (Tox21)
Records with an inconclusive call do not appear. Calls of active or inactive are those of the source. Unless noted, calls follow the shape of the full dose curve.

Columns and labels:
[1] = Nuclear factor erythroid 2-related factor 2/antioxidant responsive element (Nrf2/ARE) small molecule agonists: qHTS cell viability counter screen in human keratinocytes (AID 1919968; active = well fitted curve in the direction sought with a large enough effect in the repeat runs; an effect the other way counts as inactive or inconclusive; also: nearly all actives have a fitted effect of over 55% in size; also: potency is read from the fitted curve at half-maximal effect)
Outline: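 Cells of the KeratinoSens line were plated at 1,500 per well and left for 5 h before compound transfer from DMSO stocks. After a 23 h incubation (37 C, 5% CO2), CellTiter-Fluor was added. Signal was taken as fluorescence intensity 1 h later.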

[2] = Nuclear factor erythroid 2-related factor 2/antioxidant responsive element (Nrf2/ARE) small molecule agonists: luciferase reporter gene qHTS assay in human keratinocytes (AID 1919969); also: nearly all actives have a fitted effect of over 35% in size; also: potency is read from the fitted curve at half-maximal effect
[3] = target: Gonadotropin-releasing hormone receptor (Homo sapiens) (UniProt P30968); experiment: Human gonadotropin-releasing hormone receptor (GnRHR) small molecule agonists, calcium flux assay in GnRHR-HEK293 cells (AID 1920063); also: nearly all actives have a fitted effect of over 35% in size
Outline: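 Compounds dissolved in DMSO are pin-transferred onto dye-loaded GnRHR-HEK293 cells, which were seeded 18 h before at 37 C/5% CO2. Calcium signal is read as fluorescence intensity at 1 s intervals for 3 min.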

[4] = target: KiSS-1 receptor (Homo sapiens) (UniProt Q969F8); experiment: Human kisspeptin (KISS1R) small molecule agonists, calcium flux assay in KISS1R-HEK293 cells (AID 1920064; active = well fitted curve in the direction sought with a large enough effect in the repeat runs; an effect the other way counts as inactive or inconclusive)
Outline: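 Cell line: HEK293, stable human KISS1R. Dye loading 1 h at 37 C after 18 h culture. Read: kinetic fluorescence, 480/540 nm, 3 min at 1 s intervals.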

[5] = G protein-coupled receptor (GPCR) small molecule agonists, calcium flux assay: HEK293 wild type cell line counter screen (AID 1920065)
Outline: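 Tox21 10K compounds, 15 concentrations each in triplicate, pin-transferred in DMSO onto dye-loaded cells; kinetic read at 480/540 nm for 3 min, 1 s intervals.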

[6] = p53 small molecule agonists, cell-based qHTS assay with human liver microsomes (AID 1963577);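 also: p53 response element beta-lactamase reporter cells with liver microsomes plus NADPH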
Outline: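 Steps: plate p53RE-bla cells, incubate 5 h at 37 C; add compound in DMSO; add microsomes (0.5 mg/mL final) and NADPH (0.5 mg/mL final); incubate 16 h at 37 C; add LiveBLAzer, 2 h RT; read fluorescence.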

[7] = p53 small molecule agonists, cell-based qHTS assay with rat liver microsomes (AID 1963578)
Outline: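 Metabolic activation is supplied by rat liver microsomes with NADPH (each 0.5 mg/mL final). p53RE-bla cells incubate with compound 16 h at 37 C; reporter activity is measured by LiveBLAzer fluorescence.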

[8] = p53 small molecule agonists, cell-based qHTS assay with human liver microsomes: qHTS cell viability counter screen (AID 1963579); also: nearly all actives have a fitted effect of over 45% in size; also: potency is read from the fitted curve at half-maximal effect
Outline: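 After the 460/530 nm beta-lactamase read, CellTiter-Glo was added to the same wells and luminescence measured after 30 min at room temperature, giving viability of p53RE-bla cells treated 16 h with compounds plus microsomes and NADPH.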

[9] = p53 small molecule agonists, cell-based qHTS assay with rat liver microsomes: qHTS cell viability counter screen (AID 1963580); also: nearly all actives have a fitted effect of over 45% in size; also: potency is read from the fitted curve at half-maximal effect
Outline: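 Cytotoxicity counter screen: intracellular ATP read by CellTiter-Glo luminescence in the p53 reporter wells. HCT-116 p53RE-bla cells were treated for 16 h at 37 C alongside rat liver microsomes and NADPH, each 0.5 mg/mL final.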

[10] = p53 small molecule agonists, cell-based qHTS assay: qHTS cell viability counter screen (AID 1963581); also: nearly all actives have a fitted effect of over 45% in size; also: potency is read from the fitted curve at half-maximal effect
Outline: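 ATP content measured by luminescence in HCT-116 p53RE-bla cells treated 16 h at 37 C, same wells as the reporter screen.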

[11] = target: 5-hydroxytryptamine receptor 2A (Homo sapiens) (UniProt P28223); experiment: 5-hydroxytryptamine receptor 2A (HTR2A) small molecule antagonists, cell-based qHTS assay (AID 1963586); also: nearly all actives have a fitted effect of over 45% in size; also: potency is read from the fitted curve at half-maximal effect
Outline: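 CHO cells stably expressing human HTR2A were plated for 18 h at 37 C, then loaded with calcium dye for 1 h. Compounds were preincubated 5 min at room temperature before DOI (4 nM solution) was added. Kinetic fluorescence was read for 3 min.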

[12] = target: 5-hydroxytryptamine receptor 2A (Homo sapiens) (UniProt P28223); experiment: 5-hydroxytryptamine receptor 2A (HTR2A) small molecule agonists, cell-based qHTS assay (AID 1963587); also: nearly all actives have a fitted effect of over 30% in size
Outline: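 Kinetic calcium-flux fluorescence (2 min, 1 sec intervals) after compound addition in agonist mode. HTR2A-CHO cells were cultured 18 h, then dye-loaded 1 h at 37 C.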

[13] = target: Muscarinic acetylcholine receptor M1 (Homo sapiens) (UniProt P11229); experiment: Cholinergic receptor muscarinic 1 (CHRM1) small molecule antagonists, cell-based qHTS assay (AID 1963588); also: nearly all actives have a fitted effect of over 40% in size
Outline: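 Compounds were tested at 15 concentrations in three independent runs. Dye-loaded CHRM1-CHO cells were exposed 5 min at room temperature before stimulation by acetylcholine added at 50nM. Intracellular calcium was read kinetically on FDSS for 3 min.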

[14] = target: Muscarinic acetylcholine receptor M1 (Homo sapiens) (UniProt P11229); experiment: Cholinergic receptor muscarinic 1 (CHRM1) small molecule agonists, cell-based qHTS assay (AID 1963589); also: nearly all actives have a fitted effect of over 35% in size
Outline: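 Homogeneous fluorescence calcium flux, agonist mode. Human M1-expressing CHO cells; compound dosed at 15 concentrations, three independent runs; signal sampled every 1 sec.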

[15] = target: Beta-2 adrenergic receptor (Homo sapiens) (UniProt P07550); experiment: Adrenergic beta2 receptor (ADRB2) small molecule antagonists, cell-based qHTS assay (AID 1963592); also: series mostly up to about 92 µM; nearly all actives have a fitted effect of over 50% in size
Outline: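 Assay format: CHO-ADRB2 cells, 18-20hr seeding at 37C/5% CO2, then compound plus 1nM isoproterenol agonist mix for 0.5hr RT. Homogeneous time-resolved fluorescence cAMP detection after 1hr, expressed as 665/615 nm ratio.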

[16] = target: D(2) dopamine receptor (Homo sapiens) (UniProt P14416); experiment: Dopamine D2 receptor (DRD2) small molecule agonists, cell-based qHTS assay (AID 1963594); also: nearly all actives have a fitted effect of over 35% in size
Outline: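 cAMP accumulation in DRD2-HEK293 cells measured by HTRF after 1 h detection; compounds added 10 min before NKH477 (200nM […]) forskolin-analogue stimulation, 30 min at room temperature, with Ro20-1724 present at 0.1 mM final.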

[17] = target: D(2) dopamine receptor (Homo sapiens) (UniProt P14416); experiment: Dopamine D2 receptor (DRD2) small molecule antagonists, cell-based qHTS assay (AID 1963595; active = well fitted inhibition curve with a large enough effect in the signal ratio in the repeat runs, with a control signal flat; the % refers to the signal ratio)
Outline: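 Antagonist mode in DRD2-HEK293 cells: after compound addition with 0.1 mM Ro20-1724, cells received quinpirole (12 nM) and NKH477 (200 nM) for 30 min at room temperature; HTRF cAMP read after 1 h detection.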

[18] = cAMP Responsive Elements (CRE) small molecule antagonists, cell-based qHTS assay (AID 1963591; active = well fitted inhibition curve with a large enough effect in the signal ratio in the repeat runs, not every such curve was filed as active; the % refers to the signal ratio; also: potency is read from the fitted curve at half-maximal effect)
Outline: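 First, CRE-bla HEK293T cells settled 18 h at 37 C. Next, compound and 0.25 uM final NKH477 were applied for 3 h. Last, LiveBLAzer B/G substrate was loaded for 2 h at room temperature.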

[19] = cAMP Responsive Elements (CRE) small molecule agonists, cell-based qHTS assay (AID 1963590)
Outline: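 HEK 293T cells stably bearing CRE-bla were plated at 2,000 cells per well and rested 18 h. Compounds, positive controls or DMSO were added for 3 h at 37 C. LiveBLAzer B/G substrate was then loaded for 2 h at room temperature.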
% is scaled to controls: 0 for no effect and ±100 for the full control effect.

Sequence of Muscarinic acetylcholine receptor M1 (Homo sapiens) (P11229 whole entry, looked up): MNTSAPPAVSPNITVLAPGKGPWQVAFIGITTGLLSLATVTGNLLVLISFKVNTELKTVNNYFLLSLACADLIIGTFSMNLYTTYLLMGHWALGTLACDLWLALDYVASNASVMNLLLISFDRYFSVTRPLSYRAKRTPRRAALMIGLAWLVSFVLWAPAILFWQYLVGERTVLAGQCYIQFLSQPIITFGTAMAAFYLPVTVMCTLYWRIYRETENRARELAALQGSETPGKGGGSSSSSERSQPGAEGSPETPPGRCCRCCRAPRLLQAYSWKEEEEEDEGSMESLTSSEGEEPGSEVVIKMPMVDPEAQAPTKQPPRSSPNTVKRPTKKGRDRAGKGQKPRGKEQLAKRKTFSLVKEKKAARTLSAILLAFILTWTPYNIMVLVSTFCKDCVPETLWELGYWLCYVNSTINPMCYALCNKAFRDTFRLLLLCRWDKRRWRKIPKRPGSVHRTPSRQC
Sequence of 5-hydroxytryptamine receptor 2A (Homo sapiens) (P28223 whole entry, looked up): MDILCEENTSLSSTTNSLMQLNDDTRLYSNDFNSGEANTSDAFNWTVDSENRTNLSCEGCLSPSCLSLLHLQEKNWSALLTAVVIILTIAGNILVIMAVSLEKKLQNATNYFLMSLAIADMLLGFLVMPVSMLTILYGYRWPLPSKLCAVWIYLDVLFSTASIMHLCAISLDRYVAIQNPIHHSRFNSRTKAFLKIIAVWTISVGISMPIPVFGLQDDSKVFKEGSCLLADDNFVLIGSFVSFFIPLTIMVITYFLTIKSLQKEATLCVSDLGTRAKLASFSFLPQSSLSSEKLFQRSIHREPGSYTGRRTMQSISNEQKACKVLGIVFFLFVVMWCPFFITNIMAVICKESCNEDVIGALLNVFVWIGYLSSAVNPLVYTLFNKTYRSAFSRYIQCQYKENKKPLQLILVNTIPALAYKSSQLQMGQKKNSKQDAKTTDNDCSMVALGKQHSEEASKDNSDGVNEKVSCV
Sequence of D(2) dopamine receptor (Homo sapiens) (P14416 whole entry, looked up): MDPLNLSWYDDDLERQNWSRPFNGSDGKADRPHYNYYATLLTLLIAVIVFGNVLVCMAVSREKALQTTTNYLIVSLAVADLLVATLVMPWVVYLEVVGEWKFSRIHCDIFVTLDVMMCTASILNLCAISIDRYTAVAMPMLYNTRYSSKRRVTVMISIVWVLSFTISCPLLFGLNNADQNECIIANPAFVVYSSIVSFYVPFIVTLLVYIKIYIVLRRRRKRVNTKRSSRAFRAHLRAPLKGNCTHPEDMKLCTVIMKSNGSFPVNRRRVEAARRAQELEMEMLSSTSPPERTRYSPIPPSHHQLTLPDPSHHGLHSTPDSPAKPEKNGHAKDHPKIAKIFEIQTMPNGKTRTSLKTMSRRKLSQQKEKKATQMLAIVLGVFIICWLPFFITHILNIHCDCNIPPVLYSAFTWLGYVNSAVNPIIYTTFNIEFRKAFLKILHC
Sequence of Beta-2 adrenergic receptor (Homo sapiens) (P07550 whole entry, looked up): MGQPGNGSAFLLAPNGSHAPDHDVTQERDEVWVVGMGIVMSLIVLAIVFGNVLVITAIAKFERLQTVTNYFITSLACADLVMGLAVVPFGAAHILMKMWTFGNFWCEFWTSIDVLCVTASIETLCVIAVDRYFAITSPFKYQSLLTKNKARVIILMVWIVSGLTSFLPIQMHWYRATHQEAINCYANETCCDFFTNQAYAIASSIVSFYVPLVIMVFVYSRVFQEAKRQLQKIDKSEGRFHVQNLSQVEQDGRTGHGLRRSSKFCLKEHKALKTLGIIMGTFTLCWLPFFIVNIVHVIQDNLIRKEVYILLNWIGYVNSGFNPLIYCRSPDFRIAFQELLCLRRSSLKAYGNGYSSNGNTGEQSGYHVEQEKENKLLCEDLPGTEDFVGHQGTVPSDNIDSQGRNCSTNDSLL
Sequence of KiSS-1 receptor (Homo sapiens) (Q969F8 whole entry, looked up): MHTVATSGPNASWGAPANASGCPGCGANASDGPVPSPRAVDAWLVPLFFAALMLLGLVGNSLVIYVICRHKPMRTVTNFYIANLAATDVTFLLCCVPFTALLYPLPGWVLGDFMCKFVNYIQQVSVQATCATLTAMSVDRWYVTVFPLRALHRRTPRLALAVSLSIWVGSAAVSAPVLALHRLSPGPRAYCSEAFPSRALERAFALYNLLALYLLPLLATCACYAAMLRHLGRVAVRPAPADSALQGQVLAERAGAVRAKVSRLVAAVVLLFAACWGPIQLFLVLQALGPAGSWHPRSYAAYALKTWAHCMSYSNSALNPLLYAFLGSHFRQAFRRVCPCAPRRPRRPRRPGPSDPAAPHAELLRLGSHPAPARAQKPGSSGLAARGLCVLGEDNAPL
Sequence of Gonadotropin-releasing hormone receptor (Homo sapiens) (P30968 whole entry, looked up): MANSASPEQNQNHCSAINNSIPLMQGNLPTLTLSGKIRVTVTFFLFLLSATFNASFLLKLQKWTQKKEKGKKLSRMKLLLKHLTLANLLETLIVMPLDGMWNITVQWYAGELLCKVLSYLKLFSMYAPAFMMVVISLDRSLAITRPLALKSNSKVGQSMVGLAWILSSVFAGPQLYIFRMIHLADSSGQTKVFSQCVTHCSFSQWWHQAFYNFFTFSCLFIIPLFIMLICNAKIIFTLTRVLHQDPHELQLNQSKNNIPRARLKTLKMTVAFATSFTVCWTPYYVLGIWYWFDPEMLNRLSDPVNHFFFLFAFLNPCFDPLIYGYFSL

O=C(OCC1CO1)C1CCCCC1C(=O)OCC1CO1 (stereo not drawn)
active: Potency [2] 68.7 µM
inactive: Potency [1] | Potency [3] | outcome [4] | outcome [5] | Potency [6] | Potency [7] | Potency [8] | Potency [9] | Potency [10] | Potency [11] | Potency [12] | Potency [13] | Potency [14] | Potency [15] | Potency [16] | Potency [17]

C/C=C/C=C/CCCCCCCO
active: Potency [2] 68.6 µM
inactive: Potency [1] | Potency [3] | outcome [4] | outcome [5] | Potency [6] | Potency [7] | Potency [8] | Potency [9] | Potency [10] | Potency [11] | Potency [12] | Potency [13] | Potency [14] | Potency [15]

CO[C@H]1C=CO[C@@]2(C)Oc3c(C)c(O)c4c(O)c(cc(O)c4c3C2=O)NC(=O)/C(C)=C\C=C/[C@H](C)[C@H](O)[C@@H](C)[C@@H](O)[C@@H](C)[C@H](OC(C)=O)[C@@H]1C
active: Potency [1] 54.9 µM | Potency [2] 27.5 µM
inactive: Potency [3] | outcome [4] | outcome [5] | Potency [6] | Potency [7] | Potency [8] | Potency [9] | Potency [10] | Potency [11] | Potency [12] | Potency [14] | Potency [18] | Potency [16]

Cc1oc(-c2ccccc2)nc1CCOc1ccc(C[C@H](Nc2ccccc2C(=O)c2ccccc2)C(=O)O)cc1
inactive: Potency [2] | Potency [3] | outcome [4] | outcome [5] | Potency [6] | Potency [7] | Potency [11] | Potency [12] | Potency [13] | Potency [15] | Potency [17]
active: Potency [1] 30.6 µM | Potency [8] 28.9 µM | Potency [9] 45.8 µM | Potency [10] 20.4 µM

Cc1cc(O)c2c(c1)C(=O)c1cccc(O)c1C2=O
inactive: Potency [1] | Potency [3] | outcome [4] | outcome [5] | Potency [6] | Potency [7] | Potency [8] | Potency [9] | Potency [10] | Potency [11] | Potency [12] | Potency [13] | Potency [14] | Potency [15] | Potency [16] | Potency [17]
active: Potency [2] 8.43 µM

Oc1ccc(-c2ccc(O)cc2)cc1
active: Potency [2] 30.8 µM
inactive: Potency [1] | Potency [3] | outcome [4] | outcome [5] | Potency [6] | Potency [7] | Potency [8] | Potency [9] | Potency [10] | Potency [11] | Potency [12] | Potency [13] | Potency [14] | Potency [18] | Potency [16] | Potency [17]

CN1C(=O)N(c2ccccc2Br)Cc2cnc(Nc3ccc4c(c3)OCC(CO)O4)nc21 (stereo not drawn)
inactive: Potency [2] | Potency [3] | outcome [4] | outcome [5] | Potency [6] | Potency [7] | Potency [8] | Potency [9] | Potency [10] | Potency [11] | Potency [12] | Potency [13] | Potency [14] | Potency [16]
active: Potency [1] 54.5 µM | Potency [18] 57 µM

CC(C)COC(=O)COc1cc(Cl)c(Cl)cc1Cl
inactive: Potency [1] | Potency [2] | Potency [3] | outcome [4] | outcome [5] | Potency [6] | Potency [7] | Potency [8] | Potency [9] | Potency [10] | Potency [11] | Potency [12] | Potency [14] | Potency [15] | Potency [16] | Potency [17]

O=C(O)C[C@H](O)C[C@H](O)/C=C/c1c(C2CC2)nc2ccccc2c1-c1ccc(F)cc1
inactive: activity change, negative = cytotoxicity [1] -15.1% [at 19 µM] | activity, positive = activation [2] -21.1% [at 19 µM] | activity change [3] -1.52% [at 11.8 µM, hits give high values] | activation [4] -0.214% [at 15.8 µM] | activation [5] -0.173% [at 11.8 µM] | activation [6] -13.7% [at 13.5 µM] | activation [7] -4.07% [at 13.6 µM] | activity change, negative = cytotoxicity [8] -1.08% [at 13.5 µM] | activity change, negative = cytotoxicity [9] 1.65% [at 13.5 µM] | activity change, negative = cytotoxicity [10] 0.0104% [at 13.5 µM] | activity, negative = inhibition [11] -9.13% [at 12.7 µM] | activation [12] -5.4% [at 15.9 µM] | activity, negative = inhibition [13] 7.39% [at 12.6 µM] | activation [19] 0.303% [at 19 µM] | activity change, negative = inhibition [15] -0.968% [at 19 µM] | activation [16] -0.0463% [at 19 µM] | activity change, negative = inhibition [17] 4% [at 18.9 µM]

CCOC(=O)CC
inactive: Potency [1] | Potency [2] | Potency [3] | outcome [4] | outcome [5] | Potency [6] | Potency [7] | Potency [8] | Potency [9] | Potency [10] | Potency [11] | Potency [12] | Potency [13] | Potency [19] | Potency [18] | Potency [16] | Potency [17]

CCNC(=O)N1CCN(CCCC(c2ccc(F)cc2)c2ccc(F)cc2)CC1
active: Potency [11] 0.23 µM
inactive: Potency [1] | Potency [2] | Potency [3] | outcome [4] | outcome [5] | Potency [6] | Potency [7] | Potency [8] | Potency [9] | Potency [10] | Potency [12] | Potency [14] | Potency [19] | Potency [16]

CNC(=O)N(c1ccccc1)c1ccccc1
inactive: Potency [1] | Potency [2] | Potency [3] | outcome [4] | outcome [5] | Potency [6] | Potency [7] | Potency [8] | Potency [9] | Potency [10] | Potency [11] | Potency [12] | Potency [13] | Potency [19] | Potency [18] | Potency [15] | Potency [16] | Potency [17]

CCCCCCCCSCc1cc(C)c(O)c(CSCCCCCCCC)c1
active: Potency [2] 61.1 µM
inactive: Potency [1] | Potency [3] | outcome [4] | outcome [5] | Potency [6] | Potency [7] | Potency [8] | Potency [9] | Potency [10] | Potency [11] | Potency [12] | Potency [13] | Potency [14] | Potency [18] | Potency [15] | Potency [16] | Potency [17]

O=C(O)c1cccc(N(Cc2cccnc2)c2ccc(OC(F)F)c(OC(F)F)c2)c1
inactive: Potency [1] | Potency [2] | Potency [3] | outcome [4] | outcome [5] | Potency [6] | Potency [7] | Potency [8] | Potency [9] | Potency [10] | Potency [11] | Potency [12] | Potency [13] | Potency [14] | Potency [15] | Potency [16] | Potency [17]

C/C(=N\O)c1ccc(OCC(=O)N2CCCCC2)cc1
active: Potency [2] 11.9 µM
inactive: Potency [1] | Potency [3] | outcome [4] | outcome [5] | Potency [6] | Potency [7] | Potency [8] | Potency [9] | Potency [10] | Potency [11] | Potency [13] | Potency [14] | Potency [19] | Potency [18] | Potency [15] | Potency [16] | Potency [17]
